One may read the inhibition as the change of the read-out against control, counted positive when it falls.

In PubChem BioAssay AID651704 (Broad Institute, 2012) one finds inhibition data, which are given here for 70 compounds.

Values joined by “and” are separate entries in the source; they are usually repeats but may differ in a detail not shown here. Identical values can stand only once. Among all 350,000 compounds or so, about 1,600 (0.46%) were called active. The full list was thinned out, with actives kept by preference. Values without a mark were called inactive.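 How the source made its calls: active means every replicate reaching a set inhibition limit, whatever the replicate mean (cut at about 25% in these data); inconclusive means mean inhibition reaches that limit but some replicates miss it; inactive means the rest.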

The target of this test is Protein AF-9 (Homo sapiens) (UniProt P42568). Briefly: inhibitors of AF4 peptide binding to AF9, primary screen, biochemical, AlphaScreen, biotin-AF4 peptide, FLAG-AF9, single point (AID 651704).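 Further: 0% = plate neutral control median and 100% = total signal loss.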 Particulars: at 10 µM, stronger effect = higher value. Background: Bead proximity is the source of the signal in Alpha formats.
Protein AF-9 (Homo sapiens), sequence (P42568 whole entry, looked up): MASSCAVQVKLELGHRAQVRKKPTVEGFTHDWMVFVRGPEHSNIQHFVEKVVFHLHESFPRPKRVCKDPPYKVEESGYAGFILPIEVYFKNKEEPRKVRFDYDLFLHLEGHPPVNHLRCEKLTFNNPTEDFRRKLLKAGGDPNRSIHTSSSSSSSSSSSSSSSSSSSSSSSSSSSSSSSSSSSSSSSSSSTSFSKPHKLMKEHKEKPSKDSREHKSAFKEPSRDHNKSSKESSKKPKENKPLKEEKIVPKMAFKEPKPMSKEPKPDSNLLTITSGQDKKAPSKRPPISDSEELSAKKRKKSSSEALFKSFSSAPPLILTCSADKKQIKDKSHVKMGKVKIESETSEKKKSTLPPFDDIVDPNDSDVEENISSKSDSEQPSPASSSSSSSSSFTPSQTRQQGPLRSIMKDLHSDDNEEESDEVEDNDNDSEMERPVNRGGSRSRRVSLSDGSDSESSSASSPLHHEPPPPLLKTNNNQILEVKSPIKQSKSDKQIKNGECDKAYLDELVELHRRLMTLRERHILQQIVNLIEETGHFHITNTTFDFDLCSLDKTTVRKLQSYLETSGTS
In the case of `Cc1noc(C)c1COc1ccc(C(=O)NCCOc2ccccc2)cc1`, the inhibition is -1.51%.

`CCCCNC(=O)CN1C(=O)NC(Cc2ccccc2)(Cc2ccccc2)C1=O`: the inhibition is 51% (active).

On to `CN1C(=O)c2cc(NC(=O)C3CCCC3)ccc2OC[C@@H]2O[C@@H](CC(=O)NCCc3ccncc3)CC[C@@H]21`, for which the inhibition is 1.93%.

For the compound `O=C(Nc1c[nH]c(=O)[nH]c1=O)OCc1ccccc1`, the inhibition is 2.62%.

Turning to `O=C(C[C@H]1CC[C@H]2[C@@H](COC[C@H](O)CN2C(=O)Nc2ccc(Cl)cc2)O1)NCC1CC1`, the inhibition was 2.2%.

Consider `O=C(CN1CCOCC1)N1CCCCN2[C@H](C1)[C@H](c1ccc(-c3ccccc3F)cc1)[C@@H]2CO`, for which the inhibition is -4.58%.

For the compound `O=C(NCCNc1ccccc1[N+](=O)[O-])c1ccccc1F`, the inhibition was 0.524%.

For the compound `C=Cn1cc[n+](CC(=O)c2ccc(OC)c(OC)c2)c1`, the inhibition is 28.8% (active).

Take `CN(C)CCNC(=O)c1ccc(-c2cn3c(-c4ccc(Oc5ccccc5)cc4)cnc3cn2)cc1`: the inhibition was 34.2% (active).

Consider `COc1ccccc1C(=O)Nc1ccc2c(c1)C(=O)N(C)C[C@@H](OC)[C@@H](C)CN(C)[C@H](C)CO2`, for which the inhibition was -2.27%.

As to `Nc1ccccc1C(=O)NC1CCCCNC1=O` (stereo not given), the inhibition was -2.44%.

As to `CN1C(=O)c2cc(NC(=O)c3ccno3)ccc2OC[C@H]2O[C@@H](CC(=O)NCC(F)(F)F)CC[C@@H]21`, the inhibition is -0.947%.

As for `C[C@@H]1CCCCO[C@H](CN(C)C(=O)Nc2ccc(C(F)(F)F)cc2)[C@@H](C)CN([C@@H](C)CO)C(=O)c2cc(NS(=O)(=O)c3cccs3)ccc2O1`, the inhibition was 2.48%.

As for `CNC(=O)CN1C(=O)NC(c2ccccc2)(c2ccccc2)C1=O`, the inhibition was 0.637%.

For the compound `Cc1ccc(S(=O)(=O)N2C[C@@H](O)COC[C@@H]3O[C@H](CC(=O)NCc4ccc(Cl)c(Cl)c4)CC[C@H]32)cc1`, the inhibition is 0.126%.

Turning to `O=S(=O)(c1ccccc1)N1[C@H](CO)[C@@H]2c3ccccc3NC[C@@H]21`, the inhibition was -1.25%.

As for `C[C@@H]1CN([C@@H](C)CO)C(=O)CCCn2cc(nn2)CO[C@H]1CN(C)Cc1ccc(C(=O)O)cc1`, the inhibition was -0.624%.

Regarding `COC(=O)c1c(C)oc(C)c1S(=O)(=O)NCc1ccc(Cl)cc1`, the inhibition was 28.9% (active).

Consider `CCCNC(=O)N1CCC2(CC1)CN(Cc1ccccc1)[C@H](CO)c1[nH]c3cc(OC)ccc3c12`, for which the inhibition is 1.99%.

As for `CO[C@@H]1CN(C)C(=O)c2ccc(NC(=O)NC(C)C)cc2OC[C@@H](C)N(C)C[C@H]1C`, the inhibition is -3.29%.

On to `CCC(=O)N1CC2(C1)[C@@H](c1ccc(-c3ccc(C#N)cc3)cc1)[C@H](CO)N2C(C)=O`, for which the inhibition is -2.76%.

For `Cc1cc(Nc2ccc(N3CCOCC3)cc2)c2cccc(C)c2n1`, the inhibition was 7.78%.

Take `C/C=C/c1ccc([C@@H]2[C@@H](CO)N(C(=O)CN(C)C)C23CN(C(=O)C2CCCC2)C3)cc1`: the inhibition was 4.6%.

In the case of `O=C1CC[C@@H]2CC3(C[C@@H]4CCN1[C@H]24)Nc1cc([N+](=O)[O-])ccc1NC3=NC1CCCCC1` (stereo not given in full), the inhibition was 5.39%.

Turning to `O=C(CC1CC1)N[C@@H]1C[C@@H]2O[C@H](CO)CC[C@@H]2O[C@@H]1CCc1ccc(C#Cc2ccccc2)cc1`, the inhibition is -5.03%.

For the compound `COc1ccc2c3c(n(C)c2c1)[C@H](CO)N(C(=O)Nc1cccc(F)c1)CC31CN(Cc2nccs2)C1`, the inhibition was 7.77%.

For `N#Cc1cccc(-c2ccc(C3[C@@H]4CN(C(=O)C5CCC5)C[C@H]3N4)cc2)c1` (stereo not given in full), the inhibition is -2.89% and 1.48%.

In the case of `CCCC#Cc1ccc([C@H]2[C@H]3CN(C(=O)Nc4ccc(F)cc4)CC(=O)N3[C@H]2CO)cc1`, the inhibition is 0.647%.

`CCC(=O)N1[C@@H](CO)[C@@H](c2ccccc2)C12CN(C(=O)c1cnccn1)C2`: the inhibition is -4.68%.

Regarding `Cc1ccc(N2CC(C(=O)NCCS(=O)(=O)N3CCN(c4ccccc4)CC3)CC2=O)cc1` (stereo not given), the inhibition is 0.43%.

For `Cc1cccc(S(=O)(=O)N2CCCCN3[C@@H](CO)[C@H](c4ccc(-c5cccnc5)cc4)[C@@H]3C2)c1`, the inhibition was -0.659%.

Turning to `COc1ccc(NC(=O)Nc2ccc3c(c2)[C@H]2C[C@H](CC(=O)NC4CCCC4)O[C@@H](CO)[C@H]2O3)cc1`, the inhibition was 0.232%.

As to `CO[C@@H]1CN(C)C(=O)c2ccc(NC(=O)C3CCCC3)cc2OC[C@H](C)NC[C@@H]1C`, the inhibition was -0.502%.

Turning to `O=C(C1CCCCC1)N1CC(=O)N2[C@H](CO)[C@@H](c3ccc(C#Cc4cccc(F)c4)cc3)[C@@H]2C1`, the inhibition was -3.43%.

For the compound `CCCNC(=O)N1C[C@H](C)[C@@H](OC)CN(C)C(=O)c2ccc(NC(=O)CC)cc2OC[C@@H]1C`, the inhibition is -2.2%.

In the case of `CCOc1cc(N2CCOCC2)c(OCC)cc1NC(=O)C1=NN(c2cccc(C)c2)C(=O)CC1`, the inhibition was 31.5% (active).

`C[C@@H]1CN([C@@H](C)CO)C(=O)c2cc(-c3ccc(F)cc3)cnc2O[C@@H]1CN(C)Cc1ccc(C(=O)O)cc1`: the inhibition was -2.45%.

On to `Cc1ccc(Nc2nc(Cl)c(C=O)s2)cc1`, for which the inhibition was -4.45%.

Turning to `O=C(O)C[C@@H]1CC[C@H](NC(=O)CCN2CCCCC2)[C@H](CO)O1`, the inhibition was -0.492%.

Consider `COc1ccc(-n2nnnc2SCC(=O)c2ccc(OC)c(OC)c2)cc1`, for which the inhibition was -42.4%.

`C#CCOCCOCCOCCNc1nc(N2CCN(C(=O)[C@H](CO)n3cc([C@@H](N)C(C)C)nn3)CC2)nc(N2CCN(C(=O)[C@H](CCC(=O)O)n3cc([C@@H](N)[C@H](C)CC)nn3)CC2)n1`: the inhibition is 0.229%.

For the compound `CCC(=O)N1C[C@H](C)[C@H](OC)CN(C)C(=O)c2cc(NC(=O)Nc3cccc(F)c3)ccc2OC[C@@H]1C`, the inhibition was 2.75%.

With `CC(=O)c1cccc(-c2cnc3c(NC=O)cc(-c4cccc(C(=O)N(C)C)c4)cn23)c1`, the inhibition is -1.2%.

For the compound `CCN(CC(=O)Nc1ccc(NC(C)=O)cc1)C(=O)C1CC(=O)N(c2ccc3c(c2)OCCO3)C1` (stereo not given), the inhibition was 28% (active).

With `Cc1ccccc1S(=O)(=O)N1CC(=O)N2[C@H](CO)[C@@H](c3ccc(C#Cc4ccccc4)cc3)[C@H]2C1`, the inhibition was -0.846%.

As for `C/C(=N\NS(=O)(=O)c1ccc(Cl)cc1)c1ccc(NC(=O)c2ccco2)cc1`, the inhibition was 26.4% (active).

As for `COc1ccc(C#Cc2ccc([C@@H]3[C@@H](CO)N4C(=O)CN(C(=O)c5ccc(F)cc5)C[C@@H]34)cc2)cc1`, the inhibition is -3.35%.

For `N#C[C@@H]1[C@@H](c2ccccc2C2=CCCC2)[C@H](CO)N1C(=O)NC1CCCC1`, the inhibition is 2.11%.

In the case of `CC(C)C#Cc1ccc([C@H]2[C@@H](CO)N3C(=O)CN(C(=O)Cc4ccccc4)C[C@H]23)cc1`, the inhibition is -0.595%.

For the compound `C/C=C/c1ccc([C@@H]2[C@H](CO)N(CC3CCCC3)C23CN(C(=O)CC2CC2)C3)cc1`, the inhibition is 5.28%.

In the case of `C[C@H](CO)N1C[C@H](C)[C@H](CN(C)CC2CCCCC2)OCCCC[C@H](C)Oc2ccc(NC(=O)c3ccncc3)cc2C1=O`, the inhibition is -4.16%.

As for `COc1ccccc1-c1cnc2c(c1)C(=O)N([C@H](C)CO)C[C@H](C)[C@@H](CN(C)CC1CCOCC1)O2`, the inhibition was -1.31%.

Regarding `CO[C@@H]1CN(C)C(=O)c2ccc(NC(C)=O)cc2OC[C@@H](C)N(Cc2ccc(-c3ccccn3)cc2)C[C@H]1C`, the inhibition was 2.32%.

Turning to `CC(=O)c1ccc(OCC(O)CN2CCN(S(=O)(=O)c3cccc(Br)c3)CC2)cc1` (stereo not given), the inhibition was 0.541%.

For the compound `O=C(c1ccc(F)cc1)N1CCC(n2nnc3ccccc32)CC1`, the inhibition was -0.54%.

`Oc1c(CN2CCCC2)cc(COCc2ccccc2)c2cccnc12`: the inhibition was 6.56%.

On to `CN(Cc1c(F)cccc1Cl)C(=O)CNC(=O)c1ccc2c(c1)OCO2`, for which the inhibition is 34.1% (active).

Regarding `O=C(CN(c1ccccc1)S(=O)(=O)c1ccc(Cl)cc1)Nc1ccccc1C(=O)N1CCCC1`, the inhibition was 0.298%.

On to `COc1cc(CN2CC3(CN(S(=O)(=O)c4cn(C)cn4)C3)c3c(n(C)c4cc(OC)ccc34)[C@H]2CO)cc(OC)c1`, for which the inhibition is 12.6%.

As for `Cc1ccc(CN2CCN(c3ncccn3)CC2)c(C)c1`, the inhibition is -1.37%.

On to `CCC(=O)N1C[C@@H](C)[C@H](OC)CN(C)C(=O)c2cc(NC(=O)NC3CCCC3)ccc2OC[C@H]1C`, for which the inhibition was -2.77%.

For `CO[C@@H]1CN(C)C(=O)c2cc(NS(=O)(=O)c3ccccc3C)ccc2OC[C@@H](C)N(S(C)(=O)=O)C[C@@H]1C`, the inhibition is -4%.

As for `CSC(=S)N/N=C/c1c[nH]c2ccccc12`, the inhibition was 33.1% (active).

Take `Oc1c(CN2CCN(c3ccc(F)cc3)CC2)cc(Cl)c2cccnc12`: the inhibition was 41.3% (active).

As for `CCN(CC)CCOc1ccc2c(c1)C(=NNC(=O)c1ccccn1)c1cc(OCCN(CC)CC)ccc1-2`, the inhibition was 56.9% (active).

`COc1ccc(-c2ccc3[nH]c4c(c3c2)CCN2C[C@H]3[C@H](C)ON(C)[C@H]3C[C@@H]42)cc1`: the inhibition was 27.4% (active).

Regarding `NC(=O)CSc1nnc(NC(=O)c2ccc3ccccc3c2)s1`, the inhibition is -1.88%.

`O=C(c1ccc(F)cc1)n1c(=S)nc2ccccn21`: the inhibition is 37.5% (active).

On to `Cc1cc(N=Nc2ccc3ccccc3c2)ccc1O`, for which the inhibition was 35.1% (active).

Regarding `CC(=O)c1c(N2CCN(c3ccc(F)cc3)CC2)nc(=S)n(-c2ccccc2)c1C`, the inhibition is 26.4% (active).
